Source: PubChem BioAssay (NCI)
The panel holds about 79,000 compounds, 15% with a hit somewhere; the sample as a whole holds those more often. A number with no mark means an inactive call. Active and inactive are the calls of the source. No stated cut-off is given here; in the data, active means growth inhibition above about 70%; inactive means the rest.

Key:
[1] = NCI Yeast Anticancer Drug Screen. Data for the rad50 strain (AID 155);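 further: 0% = growth of vehicle-only cultures of the same strain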; details: S. cerevisiae rad50 strain growth inhibition, stronger effect = higher value
How it was run: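 Readout: growth inhibition relative to vehicle-treated cultures. Compound exposure was carried out in a genetically defined yeast strain deficient in DNA damage repair.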

[2] = NCI Yeast Anticancer Drug Screen. Data for the mec2-1 strain (AID 157); details: S. cerevisiae mec2-1 strain, stronger effect = higher value
How it was run: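 Readout is yeast growth inhibition, normalised to vehicle-treated controls, in the mec2-1 strain exposed to compound.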

[3] = NCI Yeast Anticancer Drug Screen. Data for the sgs1 mgt1 strain (AID 161);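 further: 0% = growth of cultures given vehicle only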; details: S. cerevisiae sgs1 mgt1 strain, stronger effect = higher value
How it was run: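 Growth of a repair-deficient yeast mutant was monitored after compound treatment and expressed as inhibition relative to vehicle-treated cultures.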

[4] = NCI Yeast Anticancer Drug Screen. Data for the cln2 rad14 strain (AID 165);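 further: 0% = growth equal to vehicle treated cultures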; details: S. cerevisiae cln2 rad14 strain, stronger effect = higher value
How it was run: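 Relative to vehicle controls, growth inhibition of compound-treated cln2 rad14 yeast was recorded.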

[5] = NCI Yeast Anticancer Drug Screen. Data for the bub3 strain (AID 167); details: S. cerevisiae bub3 mutant strain, stronger effect = higher value
How it was run: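 Readout: yeast growth inhibition, expressed relative to vehicle-only wells. The test organism is a mutant strain from a panel with lesions in DNA repair or checkpoint genes.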

[6] = NCI Yeast Anticancer Drug Screen. Data for the mlh1 rad18 strain (AID 175); details: S. cerevisiae mlh1 rad18 strain growth inhibition, stronger effect = higher value
How it was run: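 Test agents were incubated with a yeast strain of defined genotype (DNA damage repair defect). Inhibition of growth was derived by comparison with vehicle-exposed cultures.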

[7] = at 5.0 µM (retest, dose inferred, filed as 0.5)
[8] = at 50.0 µM (retest, dose inferred, filed as 5.0)

Structure (SMILES) | growth inhibition [1, 7] | growth inhibition [1, 8] | growth inhibition ([1]; at 50.0 µM) | growth inhibition [2, 7] | growth inhibition [2, 8] | growth inhibition ([2]; at 50.0 µM) | growth inhibition [3, 7] | growth inhibition [3, 8] | growth inhibition ([3]; at 50.0 µM) | growth inhibition [4, 7] | growth inhibition [4, 8] | growth inhibition ([4]; at 50.0 µM) | growth inhibition [5, 7] | growth inhibition [5, 8] | growth inhibition ([5]; at 50.0 µM) | growth inhibition [6, 7] | growth inhibition [6, 8] | growth inhibition ([6]; at 50.0 µM)
O=C1NN(C2=NNC3(C(=O)N2)c2ccccc2-c2ccccc23)C(c2ccccc2)=N/C1=C/c1ccc(Cl)cc1 | -9% | -5% | 32.4% | -13% | -5% | 17.4% | -1% | 6% | -13.5% | -10% | 3% | -3.25% | -16% | -16% | 18.4% | -48% | -10% | 44.1%
CCCCCCCCCCCCCCCCCCOP(=O)([O-])OCC[N+](C)(C)C | 14% | 99% (active) | 90.5% (active) | -2% | 99% (active) | 92% (active) | -2% | 99% (active) | 92.5% (active) | 15% | 89% (active) | 89.5% (active) | 7% | 99% (active) | 90.3% (active) | 10% | 99% (active) | 91.6% (active)
CC1(C)CC(=O)C(c2ccccc2[N+](=O)[O-])=C(O)C1 | 4% | 6% | 99.6% (active) | 11% | 20% | 99.3% (active) | 4% | 8% | 69.6% | 5% | 24% | 90.3% (active) | -6% | -1% | 98.3% (active) | -2% | 7% | 99.2% (active)
O=c1[nH]ncc(SCc2ccccc2)c1SCc1ccccc1 | 8% | 35% | 97.2% (active) | 3% | 53% | 97.9% (active) | 1% | 58% | 98% (active) | 8% | 31% | 96.1% (active) | 14% | 37% | 98.4% (active) | 8% | 57% | 96.5% (active)
CCOc1nc(N)nc(C)c1N=Nc1ccc(Br)cc1 | 9% | 90% (active) | 70.2% (active) | 0% | 32% | 2.6% | 4% | 72% (active) | 22.2% | 4% | 30% | -9.65% | 4% | 88% (active) | 75.9% (active) | 17% | 98% (active) | 35.1%
O=C(CCl)OCC(=O)c1ccc(-c2ccccc2)cc1 | 9% | 97% (active) | 10.2% | 5% | 97% (active) | -1.9% | 10% | 99% (active) | 21.2% | 28% | 95% (active) | 10.2% | 11% | 98% (active) | 19.4% | 16% | 98% (active) | 32.4%
CC1CC(C)CC(C(O)(C(=O)O)C2CC(C)CC(C)C2)C1 (stereo not given) | 23% | 99% (active) | 99.2% (active) | 18% | 99% (active) | 97% (active) | 10% | 99% (active) | 99.5% (active) | 82% (active) | 100% (active) | 78.5% (active) | 29% | -34% | 94% (active) | 18% | 99% (active) | 99.5% (active)
CC(C)(C)NCc1cc(C(C)(C)C)cc(-c2ccc(Cl)cc2)c1O | 26% | 92% (active) | 84.8% (active) | 13% | 91% (active) | 88.4% (active) | 7% | 88% (active) | 86.5% (active) | 44% | 55% | 76.8% (active) | 12% | 91% (active) | 83.9% (active) | 25% | 93% (active) | 84.6% (active)
COc1ccc2c(Cc3ccc(Cl)cc3)cncc2c1O | 5% | 91% (active) | 98.1% (active) | 14% | 97% (active) | 99.2% (active) | 15% | 96% (active) | 97.2% (active) | 2% | 87% (active) | 99% (active) | 10% | 93% (active) | 99% (active) | 21% | 96% (active) | 99.1% (active)
Cc1cccc(Cl)c1NC(=O)/C=C/c1ccccc1 | 41% | 44% | -22.1% | 44% | 44% | -6.05% | -1% | 23% | 1.1% | 29% | 6% | -1.6% | 27% | 39% | 8.6% | 35% | 48% | -6.65%
Clc1ccc(CSCCc2ccncc2)cc1Cl | -5% | 98% (active) | 98.7% (active) | 0% | 96% (active) | 99% (active) | 5% | 97% (active) | 97.5% (active) | -19% | 95% (active) | 97.6% (active) | 5% | 98% (active) | 98.2% (active) | 4% | 97% (active) | 98.8% (active)
CCc1nc(N)nc(N)c1-c1ccc(NCCCCCCCCCCCCN)c([N+](=O)[O-])c1 | -18% | 99% (active) | 94.2% (active) | -11% | 99% (active) | 99.2% (active) | -1% | 99% (active) | 40.4% | -24% | 98% (active) | 87% (active) | -5% | 99% (active) | 98.5% (active) | -19% | 99% (active) | 98.7% (active)
Oc1ccc(-c2ccccc2)cc1Cl | -1% | 98% (active) | 99.2% (active) | -12% | 99% (active) | 99.7% (active) | -3% | 99% (active) | 99.7% (active) | -11% | 98% (active) | 97.5% (active) | -23% | 98% (active) | 99.4% (active) | -5% | 99% (active) | 99% (active)
O=C1OCC/C1=C1/CCOC1 | 73% (active) | 97% (active) | 99.2% (active) | 65% | 98% (active) | 99.3% (active) | 82% (active) | 98% (active) | 50.3% | 51% | 97% (active) | 98.8% (active) | 61% | 97% (active) | 99.2% (active) | 78% (active) | 97% (active) | 99.5% (active)
CC(C)(C)c1c2c(c(C(C)(C)C)c3c1OCN(Cc1ccccc1)C3)OCN(Cc1ccccc1)C2 | 4% | 12% | 54.1% | 0% | -13% | 9.25% | -2% | -19% | 71.7% (active) | -15% | -38% | 17.6% | -5% | 18% | 11.7% | -10% | 1% | 41.5%
Cc1cc(O)ccc1N=Nc1ccccc1 | 10% | 99% (active) | 99.7% (active) | -1% | 99% (active) | 99.8% (active) | -1% | 99% (active) | 99.7% (active) | -8% | 99% (active) | 99.4% (active) | 14% | 99% (active) | 99.5% (active) | 1% | 99% (active) | 99.7% (active)
CC(C)N(CC(=O)c1ccc2cc(Cl)c3ccccc3c2c1)C(C)C | 20% | 97% (active) | 99% (active) | 34% | 98% (active) | 98.6% (active) | 79% (active) | 98% (active) | 98.8% (active) | 8% | 98% (active) | 98.2% (active) | 32% | 97% (active) | 98.5% (active) | 39% | 98% (active) | 98.5% (active)
O=C1NC(CSSCC2NC(=O)N(c3ccccc3)C2=O)C(=O)N1c1ccccc1 (stereo not given) | 8% | 94% (active) | 87.9% (active) | 11% | 97% (active) | 58.9% | 16% | 99% (active) | 93.6% (active) | 1% | 90% (active) | 58.1% | 4% | 98% (active) | 55.5% | 8% | 96% (active) | 95.2% (active)
Cc1ccsc1/C=N/Nc1cc(C)c2cccc(C)c2n1 | 1% | 47% | 48.5% | -23% | 21% | 30.3% | -11% | 24% | 48.4% | 4% | 38% | 33.8% | -12% | 63% | 15.4% | -8% | 57% | 63.2%
C/C(=N\OS(=O)(=O)O)SC1OC(CO)C(O)C(O)C1O (stereo not given) | 3% | -17% | 3.1% | -2% | -13% | -4.8% | -1% | 11% | -7.4% | -16% | 18% | -0.95% | -2% | -3% | -8.15% | 6% | -3% | -11%
